# Data: PubChem BioAssay (NCI)
# Compounds without any hit were thinned out: in the full panel of roughly 79,000, 15% have a hit. Unmarked numbers belong to inactive results. The source made the active and inactive calls. Rule as the data show it: active = growth inhibition above about 70%; inactive = the rest.
# Key:
# [1] = NCI Yeast Anticancer Drug Screen. Data for the rad50 strain (AID 155);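 also: 0% = growth of vehicle-only cultures of the same strain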; conditions: S. cerevisiae rad50 strain growth inhibition; at 50.0 µM; active compounds read high
# Summary of the method: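 Compounds were tested on a yeast strain with an engineered DNA damage repair alteration; the reported value is growth inhibition normalised to vehicle treatment.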
# [2] = NCI Yeast Anticancer Drug Screen. Data for the mec2-1 strain (AID 157); conditions: S. cerevisiae mec2-1 strain, at 50.0 µM, active compounds read high
# Summary of the method: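 Compounds were applied to mec2-1 yeast cells. Their growth was then compared with that of vehicle-treated cultures to give growth inhibition.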
# [3] = NCI Yeast Anticancer Drug Screen. Data for the sgs1 mgt1 strain (AID 161);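 also: 0% = growth of cultures given vehicle only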; conditions: S. cerevisiae sgs1 mgt1 strain, at 50.0 µM, active compounds read high
# Summary of the method: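 Percent growth inhibition was derived by comparing compound-exposed mutant yeast with vehicle-exposed cultures. The strain carries alterations in DNA damage repair.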
# [4] = NCI Yeast Anticancer Drug Screen. Data for the cln2 rad14 strain (AID 165);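 also: 0% = growth equal to vehicle treated cultures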; conditions: S. cerevisiae cln2 rad14 strain, at 50.0 µM, active compounds read high
# Summary of the method: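 Strain: cln2 rad14 yeast, altered in cell cycle control and DNA damage repair. Read-out: growth inhibition vs vehicle.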
# [5] = NCI Yeast Anticancer Drug Screen. Data for the bub3 strain (AID 167); conditions: S. cerevisiae bub3 mutant strain, at 50.0 µM, active compounds read high
# Summary of the method: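 Growth of a checkpoint-deficient yeast mutant is measured after compound exposure. Values represent inhibition relative to vehicle.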
# [6] = NCI Yeast Anticancer Drug Screen. Data for the mlh1 rad18 strain (AID 175); conditions: S. cerevisiae mlh1 rad18 strain growth inhibition; at 50.0 µM; active compounds read high
# Summary of the method: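 A repair-deficient yeast strain is exposed to test compound, and growth is scored relative to vehicle-treated controls.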
SMILES,growth inhibition [1],growth inhibition [2],growth inhibition [3],growth inhibition [4],growth inhibition [5],growth inhibition [6]
Cc1cccc(C)c1NC(N)=S,3.85%,6.15%,-10.6%,-86.7%,6%,3.25%
CC1CNCCN1c1ccc(Cl)cc1 (configuration not stated),13.6%,-20.8%,11.2%,20.1%,22.8%,6.15%
CCOC(=O)C(C#N)c1ccccc1 (configuration not stated),22.3%,19.1%,18%,14.1%,-9.55%,43.4%
CCCCCC1(C(C)C)C(=O)NC(=O)NC1=O,3.1%,8.65%,1.5%,15.3%,-0.6%,6.35%
Cc1cccc(NC(N)=S)c1,11.6%,1.55%,5.65%,-4.35%,-8.15%,8.35%
O=[As]c1ccc2c(c1)NC(O)=CO2 (configuration not stated),21.9%,38.6%,20.7%,27.9%,20.4%,32.5%
COc1cc2c(cc1O)CCN[C@H]2C,-1.3%,-25.8%,-0.95%,-4.1%,3.55%,-1.45%
O=[N+]([O-])c1ccc(SC2CCCCCCC2Br)c([N+](=O)[O-])c1 (configuration not stated),-16.9%,-13.5%,-0.5%,-33.6%,8.95%,-18.4%
CCC(C)c1ccc(O)cc1 (configuration not stated),3.5%,-2.9%,-5.95%,-16.1%,-5%,-4.65%
C=C(C)[C@H]1Cc2c(ccc3c2O[C@@H]2COc4cc(OC)c(OC)cc4[C@@H]2C3=O)O1,43.5%,19.2%,43.4%,27.8%,49.1%,52.8%
NP(=O)(OCCC(OCc1ccccc1)OCc1ccccc1)N(CCCl)CCCl (configuration not stated),54.6%,9.1%,54.6%,48.5%,6.2%,31.8%
CC1(C(=N)N)CCOC1=O (configuration not stated),4.4%,18.5%,-10.8%,4.5%,-1%,7.55%
CC1CC(C)(C)[N+](C)(CCC(C(N)=O)(c2ccccc2)c2ccccc2)C1 (configuration not stated),-8.2%,-5.15%,-7.8%,12.3%,-16.4%,3.05%
CCC[CH2][Sn]1([CH2]CCC)[O]CC2(CCCCC2)C[O]1,99.6% (active),99.8% (active),99.2% (active),99.5% (active),99.7% (active),99.6% (active)
O=C1C(=C(O)c2ccccc2)C(=O)c2ccccc21,-3%,1.65%,1.65%,-0.25%,-1.8%,12.3%
C[N+](C)(C)CC1CCCC/C1=N\O (configuration not stated),23.2%,0.3%,9.75%,39%,8.6%,39.3%
O=C1NC(=O)C(Cc2ccc3c(c2)OCO3)C(=O)N1,-6.05%,-9.5%,4.95%,-62.9%,7.35%,8.15%
O=S(=O)(F)c1ccccc1C[P+](c1ccccc1)(c1ccccc1)c1ccccc1,84.2% (active),86% (active),66%,66.7%,82.8% (active),91% (active)
c1cc[c]([Ge]([c]2ccccc2)[c]2ccccc2)cc1,23.1%,-3.8%,3.05%,20.3%,-5.15%,14.4%

SMILES,growth inhibition [1],growth inhibition [2],growth inhibition [3],growth inhibition [4],growth inhibition [5],growth inhibition [6]
CN1C2CCC1C(O)C(c1ccccc1)C2 (configuration not stated),6.15%,9.25%,-0.05%,-11.8%,0.45%,-0.6%
ClCCN(CCCl)c1ccc(/C=N/N=C2c3ccccc3-c3ccccc32)cc1,-21.6%,-7.05%,-6.2%,-2.95%,-18.9%,-4.5%
CC(C)c1ccc(CCN)cc1,6.25%,3.5%,-19.8%,-0.2%,5.65%,-6.1%
C=[CH][Sn]([Cl])([Cl])[CH]=C.CN(C)P(=O)(N(C)C)N(C)C,28.5%,32.5%,44.4%,28.1%,53.3%,54.1%
Cc1ccc(C)c(OP(=O)(Oc2cc(C)ccc2C)Oc2cc(C)ccc2C)c1,-29.8%,-42.5%,-15.6%,8.85%,-18%,-36.9%
[O-][Cl+3]([O-])([O-])O.[O-][n+]1c2ccccc2nc2ccccc21.[Zn+2],58.1%,36.1%,18.6%,14.8%,28.3%,41.5%
COc1ccn(C)c(=O)c1C#N,3.15%,0.3%,-6.35%,5.6%,2.15%,-2.4%
CCCC(C)SP(=S)(SC(C)CCC)SC(C)CCC (configuration not stated),4.1%,-11.3%,-1.9%,-43.3%,2.85%,19.6%
CCCCOP(=O)(/C=C/c1cccs1)OCCCC,81.2% (active),37%,79% (active),7.95%,61.5%,37.1%
CCc1ccccc1[N+](=O)[O-],27.2%,28.7%,3.8%,4.65%,6.45%,21.2%
O=C(O)C(Br)CBr (configuration not stated),4.7%,17.6%,27.2%,-13.2%,-1.55%,34.5%
CC1CC[Si](C)(C)CC12C(=O)NC(=O)NC2=O (configuration not stated),6.65%,1.95%,19.6%,-0.05%,10.1%,-7.05%
O.[Cr+3].[NH2-].[NH2-].[NH2-].[NH2-].[NH2-].[O-][Cl+3]([O-])([O-])O,16.6%,6.85%,-0.4%,9.75%,3.85%,-18.1%
N#Cc1ccc(Cc2ccccn2)cc1Cl,-1.55%,-1.55%,-8.9%,2.1%,-18.9%,4.25%
CN(C)C(=O)Sc1cc(Cl)c(S(=O)(=O)F)cc1Cl,9.45%,6.8%,10.7%,8.9%,3.35%,14.9%
O=C1C=CC2(C=C1)CCN=c1c(O)c3c(c(O)c12)=NC=N3,15.5%,7.55%,8.5%,29.2%,11.9%,-4.5%
Cc1ccc(NC(=O)c2cc3ccccc3cc2O)c(C)c1,17.1%,-16.1%,20.7%,8.75%,17.9%,21.8%
O=S(=O)(F)c1ccccc1S(=O)(=O)Cl,11.7%,-2.55%,15.6%,16.4%,12.4%,21.6%
